Rows were chosen to be rich in hits. Some 2.2% of all compounds tested hit in one or more screens of this group.
TROY signal inh: blocks TROY-dependent signaling in reporter cells | actives 0.98% (n = 360,000) | Q293 LMP1-TROYcd NF-kB luciferase reporter, 4 h | inhibition, % at 10 µM;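 active means compounds whose plate-normalised and pattern-corrected inhibition of the luciferase reporter signal at the single screening dose is 50% or more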
LGR2 antag: inhibitors of bursicon-induced Drosophila LGR2 receptor cAMP signaling; HEK293 LGR2, CRE-luciferase, bursicon-stimulated, 4 h; inhibition, % at 9.99 µM; actives 0.35% (n = 380,000); AID 720647;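 active means drop in luminescence signal, shown as inhibition above about 50% in the replicate tests, limit read from the data, passing the limit was not always enough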;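 further: agonist challenge used bursicon conditioned medium at about half maximal strength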
HSP90 refold inh: HSP90 refolding inhibition in rabbit reticulocyte lysate; luciferase refolding luminescence, 3 h; AID 1789; actives 0.91% (n = 290,000); inhibition, % at 5.6 µM;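 active means inhibition above the screen-wide mean plus 3 SD, computed separately per campaign, cut at about 16% in these data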;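 further: 0% = DMSO wells and 100% = 60 µM geldanamycin wells; inhibitors lower the luminescence because luciferase stays unfolded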
TWEAK Fn14 block: blocks TWEAK-Fn14 interaction in a reporter cell assay | TWEAK-stimulated Fn14 reporter cells, luciferase luminescence, 8 h | actives 2% (n = 360,000) | inhibition, % at 10 µM; in the data active means inhibition above about 50%
Active calls of the source: *.

How did O=C(OCn1ncc(Cl)c(Cl)c1=O)c1ccc(F)cc1 do in these assays?
HSP90 refold inh: -3.6

What do the screens show for `N=c1c[n+](N2CCOCC2)[n-]o1`?
TROY signal inh: 15.2; LGR2 antag: 10.2; HSP90 refold inh: 3.8; TWEAK Fn14 block: 72.4*

What do the screens show for `COc1ccc(C(=O)/C(C#N)=N/Nc2ccccc2[N+](=O)[O-])cc1`?
TROY signal inh: 46.3; HSP90 refold inh: -2.3; TWEAK Fn14 block: 36.5

What do the screens show for `COc1ccc(C(=O)NNc2ccccc2)cc1`?
TROY signal inh: -7.9; LGR2 antag: -0.1; HSP90 refold inh: -4.2; TWEAK Fn14 block: 4.7

How did Cc1nc(N2CCN(c3ccccc3)CC2)[nH]c(=O)c1CCC(C)C do in these assays?
TROY signal inh: 1.7; LGR2 antag: 14.0; HSP90 refold inh: -2.0; TWEAK Fn14 block: 60.1*

How did O=C(c1ccco1)N1CCN(c2ncnc3sc4c(c23)CCC4)CC1 do in these assays?
TROY signal inh: -11.0; HSP90 refold inh: -7.6; TWEAK Fn14 block: -6.9

Results for O=C(O)c1ccc(Nc2nc3ccccc3nc2NS(=O)(=O)c2cccs2)cc1 ?
TROY signal inh: -9.9; LGR2 antag: -8.7; HSP90 refold inh: -5.1; TWEAK Fn14 block: -2.1

How did CNC[C@@H]1Oc2c(NC(=O)C3CCCCC3)cccc2C(=O)N([C@H](C)CO)C[C@@H]1C do in these assays?
LGR2 antag: 9.6

What do the screens show for `CCN(CC)c1ccc(/C=N/NC(=O)c2ccco2)cc1`?
TROY signal inh: 16.5; LGR2 antag: 2.5; HSP90 refold inh: -0.7; TWEAK Fn14 block: 64.0*

How did CN1C2=CC=CC=CC2=[N+](C)C12C([N+](=O)[O-])=CC(=[N+]([O-])[O-])C=C2[N+](=O)[O-] (stereo not drawn) do in these assays?
TROY signal inh: -20.4; LGR2 antag: 11.2; HSP90 refold inh: -2.6; TWEAK Fn14 block: 60.8*

Results for CO[C@@H]1CN(C)C(=O)c2cc(NC(=O)c3cccc(Oc4ccccc4)c3)ccc2OC[C@@H](C)NC[C@@H]1C ?
LGR2 antag: 2.2

How did Oc1cc(NCc2cccnc2)ccc1-c1nc2ccccc2o1 do in these assays?
TROY signal inh: -37.7; HSP90 refold inh: -2.7; TWEAK Fn14 block: 102.9*

Results for Cc1csc(=NC(=O)c2ccccc2)n1C ?
TROY signal inh: -32.4; HSP90 refold inh: 11.0; TWEAK Fn14 block: 2.2

How did CC(C)c1ccc(Nc2ncc3c(n2)CCN(C(=O)Nc2ccc(F)c(Cl)c2)C3)cc1 do in these assays?
TROY signal inh: 65.1*; LGR2 antag: -8.9; TWEAK Fn14 block: 78.1*

What do the screens show for `COc1ccc(CN(C)C[C@@H]2OCCCC[C@@H](C)Oc3ccc(NC(=O)Nc4ccc(F)cc4)cc3C(=O)N([C@H](C)CO)C[C@H]2C)cc1`?
LGR2 antag: 8.3

How did Cc1cc(N/N=C/c2ccccc2O)nc(-c2ccccc2O)n1 do in these assays?
TROY signal inh: -30.3; LGR2 antag: 0.5; HSP90 refold inh: 4.9; TWEAK Fn14 block: 29.3

What do the screens show for `Cc1cccc(-n2c(SCC(N)=O)nc3c(c2=O)C2(CCCC2)Cc2ccccc2-3)c1`?
TROY signal inh: 50.5*; LGR2 antag: 14.3; HSP90 refold inh: 7.0; TWEAK Fn14 block: 33.4

What do the screens show for `C[C@H]1CCCCO[C@H](CN(C)C(=O)CCCN(C)C)[C@@H](C)CN([C@@H](C)CO)C(=O)c2cc(NC(=O)CCC(F)(F)F)ccc2O1`?
LGR2 antag: 14.7

How did COCC#Cc1ccc([C@H]2[C@H]3CN(C(=O)C4CC4)CC(=O)N3[C@H]2CO)cc1 do in these assays?
LGR2 antag: -2.6

How did Cn1nnnc1Sc1ncnc2scc(-c3cccc4ccccc34)c12 do in these assays?
TROY signal inh: 29.3; LGR2 antag: 2.7; TWEAK Fn14 block: 60.2*

Results for Cc1ccc(C)c(NC(=O)c2ccccc2NS(=O)(=O)c2cc([N+](=O)[O-])ccc2C)c1 ?
TROY signal inh: 54.6*; LGR2 antag: 29.8; HSP90 refold inh: 3.4; TWEAK Fn14 block: 58.0*

What do the screens show for `O=C(Nc1ccn(Cc2ccccc2F)n1)c1ccc(COc2ccc(Br)cc2)cc1`?
TROY signal inh: 12.7; LGR2 antag: 18.9; HSP90 refold inh: 5.0; TWEAK Fn14 block: 51.4*

Results for Brc1ccc2ncnc(Nc3ccc(N4CCOCC4)cc3)c2c1 ?
TROY signal inh: 41.8; LGR2 antag: 25.7; HSP90 refold inh: -2.8; TWEAK Fn14 block: 59.5*

Results for CC(=O)Nc1nc2c(s1)CCc1ccccc1-2 ?
TROY signal inh: -15.5; LGR2 antag: -9.5; HSP90 refold inh: -0.1; TWEAK Fn14 block: 57.2*

Results for CC(=O)Nc1ccc2c(c1)C(=O)N(C)[C@H]1CC[C@H](CC(=O)NCCCN3CCOCC3)O[C@H]1CO2 ?
LGR2 antag: -10.1

What do the screens show for `CC(C)c1ccc2[nH]c(O)c(N=NC(=O)c3cccc(S(=O)(=O)N4CCCCC4)c3)c2c1`?
TROY signal inh: 27.1; LGR2 antag: 21.5; HSP90 refold inh: -0.5; TWEAK Fn14 block: 55.5*

How did CC(=O)c1ccc(NS(=O)(=O)c2ccc(C)cc2)cc1 do in these assays?
TROY signal inh: -5.0; HSP90 refold inh: -5.3; TWEAK Fn14 block: -4.1

How did Cc1ccc2[nH]cc(C(=O)CN3CCC4(CC3)OCCO4)c2c1 do in these assays?
TROY signal inh: -12.1; HSP90 refold inh: -3.4; TWEAK Fn14 block: 50.7*

What do the screens show for `Cc1c(NC(=O)C(c2ccccc2)c2ccccc2)cccc1C(=O)O`?
TROY signal inh: -40.9; LGR2 antag: -5.9; HSP90 refold inh: 1.5; TWEAK Fn14 block: 2.2

Results for CCC(=O)Nc1ccc2c(c1)C(=O)N(C)C[C@H](OC)[C@@H](C)CN(C(=O)c1cnccn1)[C@H](C)CO2 ?
LGR2 antag: 3.2

How did Cc1nnc(N2CCCC(C(=O)NCc3ccc(OC(C)C)cc3)C2)c2nn(-c3ccccc3)c(C)c12 (stereo not drawn) do in these assays?
TROY signal inh: 25.6; LGR2 antag: 3.6; HSP90 refold inh: -2.0; TWEAK Fn14 block: 32.5

Results for COc1ccc(CCNc2ncnc3sc(C)cc23)cc1OC ?
TROY signal inh: 32.2; LGR2 antag: 2.9; HSP90 refold inh: 0.9; TWEAK Fn14 block: 75.8*

Results for CC1CC(C)CN(c2ncnc3c2cnn3Cc2ccc(Cl)cc2)C1 (stereo not drawn) ?
TROY signal inh: 20.1; HSP90 refold inh: 8.5; TWEAK Fn14 block: 10.3

Results for O=[N+]([O-])c1cccc(NC(=S)Nc2nc(-c3ccccc3Cl)cs2)c1 ?
TROY signal inh: 39.6; LGR2 antag: 22.2; HSP90 refold inh: 5.2; TWEAK Fn14 block: 56.0*

What do the screens show for `C[C@H]1CN([C@@H](C)CO)C(=O)c2c(c3ccccc3n2C)-c2ccccc2CO[C@H]1CN(C)S(=O)(=O)c1ccc(F)cc1`?
LGR2 antag: 26.4

What do the screens show for `CN(C)C(=O)c1c(NC(=O)c2ccco2)sc2c1CCCCC2`?
TROY signal inh: 65.0*; HSP90 refold inh: 9.5; TWEAK Fn14 block: 29.9

Screens from PubChem.
